Screening results: PubChem, several laboratories
BoNT F protease = inhibitors of Botulinum neurotoxin F light chain protease; Multiplex microsphere protease cleavage assay, flow cytometry; inhibition, % at 10 µM; 360,000 compounds, 0.22% hits; AID 588497; in the data active = inhibition above about 35%, passing the limit was not always enough; inconclusive = no clear call, values can overlap the other calls
MazEF act = activators of E. coli MazEF toxin-antitoxin RNase; P0AE70; 350,000 compounds, 0.32% hits; activation, % at 20 µM; FAM/BHQ RNA-DNA oligo cleavage fluorescence, 5 h; in the data active = activation above about 50%
BoNT-A LC inh2 = BoNT A light chain protease inhibition | 360,000 compounds, 0.17% hits | AID 588499 | inhibition, % at 10 µM | multiplex microsphere protease substrate cleavage, flow cytometry
Autofluor counter = counter-screen for toxin protease inhibitors: compound fluorescence; compound autofluorescence counterscreen, microsphere flow cytometry; stronger effect = higher value; fluorescence intensity (no concentration beside the values); 360,000 compounds, 3.1% hits; in the data active = fluorescence intensity above about 16000; inconclusive = no clear call, values can overlap the other calls
Anthrax LF inh2 = blocks Bacillus anthracis lethal factor protease | multiplex microsphere protease cleavage assay, LF | P15917 | AID 588501 | inhibition, % at 10 µM | 360,000 compounds, 0.12% hits
Target sequence (P15917 whole entry, looked up): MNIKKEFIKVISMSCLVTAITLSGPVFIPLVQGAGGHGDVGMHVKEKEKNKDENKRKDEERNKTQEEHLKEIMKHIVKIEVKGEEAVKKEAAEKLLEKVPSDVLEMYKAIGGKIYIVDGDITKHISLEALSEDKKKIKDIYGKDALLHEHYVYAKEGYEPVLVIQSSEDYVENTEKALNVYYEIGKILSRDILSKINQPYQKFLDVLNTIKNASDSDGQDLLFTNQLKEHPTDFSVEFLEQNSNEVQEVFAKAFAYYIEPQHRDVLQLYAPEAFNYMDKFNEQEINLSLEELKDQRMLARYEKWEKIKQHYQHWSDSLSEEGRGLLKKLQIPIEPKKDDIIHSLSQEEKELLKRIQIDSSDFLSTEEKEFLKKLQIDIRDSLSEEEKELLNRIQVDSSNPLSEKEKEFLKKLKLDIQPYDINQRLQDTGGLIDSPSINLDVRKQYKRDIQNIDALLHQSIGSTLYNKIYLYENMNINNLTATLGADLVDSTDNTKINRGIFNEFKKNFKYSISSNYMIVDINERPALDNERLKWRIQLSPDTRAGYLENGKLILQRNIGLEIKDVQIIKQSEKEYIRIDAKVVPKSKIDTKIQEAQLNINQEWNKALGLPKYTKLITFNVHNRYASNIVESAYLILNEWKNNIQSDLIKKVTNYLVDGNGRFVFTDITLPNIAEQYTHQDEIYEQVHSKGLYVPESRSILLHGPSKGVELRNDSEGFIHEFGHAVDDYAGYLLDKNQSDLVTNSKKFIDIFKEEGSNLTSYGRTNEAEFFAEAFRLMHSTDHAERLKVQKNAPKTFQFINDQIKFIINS
Each line names hits and unclear results; the compound was inactive in the other large screens; ! = not active in a repeat. Shown are actives, neighbours in structure and some others; about 3.7% of the full set was active somewhere. Cut-off read from the data, not from the text of the source, unless noted: active = inhibition above about 30%; inconclusive = no clear call, values can overlap the other calls; inactive = below that.

CC(C)n1nnnc1-c1cccc(Cl)c1	Autofluor counter 17953
O=C1NC[C@@H](CCCCN2C[C@H](Cc3ccccc3)N(Cc3ccccc3)C(=O)C2=O)N(Cc2ccccc2)C1=O	none (no result: MazEF act)
O=c1cc(O)nc(SCc2ccccc2)n1-c1ccccc1	Autofluor counter 24058!
CN(C(=O)COC(=O)c1ccccc1SCC(=O)N1CCCC1)C1(C#N)CCCCC1	none
CCOC(=O)Cc1csc(NC(=O)COc2ccccc2)n1	Autofluor counter 22960
COC(=O)c1c(-c2ccccc2)c[nH]c1C	BoNT F protease inconclusive, BoNT-A LC inh2 inconclusive
COc1ccc(CNC(=O)C(OC(=O)c2ccco2)c2ccc(F)cc2)cc1 (centres undefined)	none
Cc1cccc(Nc2nc(NC(C)C)nc(Oc3ccc(=O)n(C)n3)n2)c1	Autofluor counter 23566
Nc1cc(=O)[nH]c(=O)n1-c1cccc(F)c1	none
c1ccc(-c2nnc3sc(CN4CCC5(CC4)OCCO5)cn23)cc1	Autofluor counter 20544
COc1ccc(C2=NOC3(CC(=O)N(c4ccc(F)cc4)C3=O)C2)c(OC)c1 (centres undefined)	none
CC1CCN(C(=O)c2cc3c(=O)n4ccccc4nc3s2)CC1	none
Nc1nonc1-c1noc(CCCOc2ccc(Cl)cc2Cl)n1	BoNT-A LC inh2 inconclusive, Autofluor counter 22747
CCCCCn1c(=NC(C)=O)c(C#N)cc2c(=O)n3ccccc3nc21	Autofluor counter 23665
CN(CC(=O)Nc1ccc(Cl)cc1)C(=O)c1sccc1-c1ccccc1	none
COc1ccc(Cn2c(=O)oc3ccccc32)cc1OC	none
O=C(Nc1ccccc1)C(Cc1cccs1)c1nn[nH]n1 (centres undefined)	none
CC1CN(c2nc3c(c(=O)n(C)c(=O)n3C)n2Cc2c(F)cccc2Cl)CC(C)O1 (centres undefined)	Autofluor counter 18917
Cc1ccc(SCC(=O)NNC(=O)c2cncc(Br)c2)cc1	none
C=CCn1c(SC(C)C(=O)NCc2ccc3c(c2)OCO3)nc2scc(-c3ccccc3)c2c1=O (centres undefined)	Autofluor counter 16316
CC(=O)c1ccc(N/C=C\C(=O)c2ccc(C)cc2)cc1	none
O=S(=O)(N1CCCCCC1)N1CCN(S(=O)(=O)N2CCCCC2)CC1	Autofluor counter 19718
Cc1c(Br)cc(-c2nnco2)cc1Br	Autofluor counter 23447
Clc1ccccc1N1CCN(Cc2ccc3c(c2)OCO3)CC1	none
Cn1nnnc1SCC(=O)Nc1cccc(S(=O)(=O)N2CCCC2)c1	none
Cc1cc(=O)oc2cc(NC(=O)c3ccccc3Cl)ccc12	none
O=C(CCS(=O)(=O)c1ccc(Br)cc1)NC1CCCCCC1	none
CC1CCN(S(=O)(=O)c2cccc(S(=O)(=O)N3CCOCC3)c2)CC1	Autofluor counter 16191
CC1CCCCN1C(=O)c1ccc(C(=O)N2CCCCC2C)cc1 (centres undefined)	Autofluor counter 21133
CCCS(=O)(=O)c1c(S(=O)(=O)CCC)c2c(N)cccn2c1C(=O)OC	none
Cc1noc(C)c1C(=O)Nc1sc(C)c(-c2ccccc2)c1C#N	BoNT-A LC inh2 inconclusive, Autofluor counter 22924
Cc1cc2nc(-c3ccccc3Br)n(/C=C(\c3ccccc3)n3c(=O)[nH]c4ccccc43)c2cc1C	none (no result: MazEF act)
O=C(CN1C2=NCCCN2c2ccccc21)c1ccc([N+](=O)[O-])cc1	none
CC1=NN(C(=O)Cc2ccccc2)C(O)(c2cccnc2)C1 (centres undefined)	BoNT-A LC inh2 inconclusive, Autofluor counter 21683
CC1(C)O[C@@H]2[C@H](O1)[C@@H](CO)O[C@H]2n1cnc2c(=O)[nH]cnc21	none
O=c1cc(CSc2nnnn2-c2ccccc2)nc(Nc2ccc(F)cc2)[nH]1	Autofluor counter 23279
O=C(CSc1nc2ccccc2c(=O)n1CCCC(=O)N1CCCC1)NCc1ccco1	Autofluor counter 23337
N#Cc1ccc(-c2ccccc2)nc1SCC(=O)c1cc2ccccc2oc1=O	MazEF act 63
Cc1onc(-c2ccccc2Cl)c1C(=O)N1CCN(c2cccc(Cl)c2)CC1	none
CCOC(=O)C1C(=O)C=C(/C=C/c2ccccc2)CC1c1ccc(Cl)cc1 (centres undefined)	BoNT-A LC inh2 inconclusive, Autofluor counter 16539
Cc1cc(C)nc(SC(C)C(=O)Nc2ccc(S(N)(=O)=O)cc2)n1 (centres undefined)	BoNT-A LC inh2 inconclusive, Autofluor counter 21604
Clc1ccc(-c2cnc3n2CCC3)cc1	BoNT-A LC inh2 inconclusive, Autofluor counter 21764
O=C(N/N=C/c1ccc(N2CCOCC2)o1)c1ccccc1[N+](=O)[O-]	none
CCCCCc1nc(-c2nonc2N)no1	none
Cc1ccc(NC(=O)CNc2ccc(OC(C)C)cc2)c(C)c1	Autofluor counter 19175
Cc1ccc2nc(/C(C#N)=C\c3cc(C)n(-c4cccc([N+](=O)[O-])c4)c3C)[nH]c2c1	BoNT-A LC inh2 inconclusive, Autofluor counter 16239
CCOC(=O)N1CCN(Cc2ccccc2F)CC1	Autofluor counter 20462
Cc1cccc(C(=O)NCCN2CCN(c3ccccc3)CC2)c1	none
O=C(NC1CCCCC1)N(CCO)Cc1cc2cc3c(cc2[nH]c1=O)OCCO3	none
COc1ccc(C(=O)NCC(=O)Nc2ccc(F)cc2)cc1OC	BoNT-A LC inh2 inconclusive, Autofluor counter 16515
CCOc1ccc(-c2cc(C(=O)NCCCN3CCN(CC)CC3)c3ccccc3n2)cc1	BoNT-A LC inh2 inconclusive, Autofluor counter 21315
COCCCNC(=S)NNC(=O)c1cccnc1	Autofluor counter 20168
CN(C)CCNC(=O)c1ccccc1	Autofluor counter 20030
Cc1ccc(OCc2nnc(SCC(N)=O)n2N)cc1	none
CCC1(OC(=O)CN(C)C)C(=O)OCc2c1cc1n(c2=O)Cc2cc3c(N)cccc3nc2-1 (centres undefined)	none
CC(NS(=O)(=O)c1ccccc1)C(c1cccs1)N1CCN(c2ccccc2)CC1 (centres undefined)	Autofluor counter 17711
COc1ccccc1N1CCN(C(c2cccs2)C(C)NS(=O)(=O)c2ccccc2)CC1 (centres undefined)	none
CCCCN1C2=C(C(=O)CCC2)C(c2ccc(Cl)c(Cl)c2)C2=C1c1ccccc1C2=O (centres undefined)	MazEF act 60.1
CC1CCN(C(=O)c2ccccc2NS(=O)(=O)c2ccccc2)CC1	none
C=CCn1c(=O)[nH]c2cc(C(=O)N3CCN(c4ccc(C(C)=O)cc4)CC3)ccc2c1=O	none
CCOc1ccc(N2C(=O)/C(=C/c3ccco3)C(=O)NC2=S)cc1	BoNT F protease 47.0
COc1ccc(C(=O)N2CCN(Cc3cc(OC)ccc3OC)CC2)cc1	BoNT F protease inconclusive
Cc1ccc(Cl)cc1N(Cc1ccc(C(=O)NCc2cccnc2)cc1)S(=O)(=O)c1ccccc1	BoNT-A LC inh2 inconclusive, Autofluor counter 22366
